Assay outcomes from PubChem.
Only a selection was taken, and hits are over-represented in it overall.
KDM5B inh: inhibitors of human KDM5B histone demethylase; Q9UGL1; KDM5B demethylase, FDH-coupled NADH fluorescence (FDH is formaldehyde dehydrogenase); Potency, µM (highest dose often 57.7 µM), most hits filed as inhibitors; hit rate 2.6% among 220,000; active means well fitted inhibition curve with a large enough effect; further: 0% is about no effect; nearly all actives have a fitted effect of over 70% in size
Target sequence (Q9UGL1 whole entry, looked up): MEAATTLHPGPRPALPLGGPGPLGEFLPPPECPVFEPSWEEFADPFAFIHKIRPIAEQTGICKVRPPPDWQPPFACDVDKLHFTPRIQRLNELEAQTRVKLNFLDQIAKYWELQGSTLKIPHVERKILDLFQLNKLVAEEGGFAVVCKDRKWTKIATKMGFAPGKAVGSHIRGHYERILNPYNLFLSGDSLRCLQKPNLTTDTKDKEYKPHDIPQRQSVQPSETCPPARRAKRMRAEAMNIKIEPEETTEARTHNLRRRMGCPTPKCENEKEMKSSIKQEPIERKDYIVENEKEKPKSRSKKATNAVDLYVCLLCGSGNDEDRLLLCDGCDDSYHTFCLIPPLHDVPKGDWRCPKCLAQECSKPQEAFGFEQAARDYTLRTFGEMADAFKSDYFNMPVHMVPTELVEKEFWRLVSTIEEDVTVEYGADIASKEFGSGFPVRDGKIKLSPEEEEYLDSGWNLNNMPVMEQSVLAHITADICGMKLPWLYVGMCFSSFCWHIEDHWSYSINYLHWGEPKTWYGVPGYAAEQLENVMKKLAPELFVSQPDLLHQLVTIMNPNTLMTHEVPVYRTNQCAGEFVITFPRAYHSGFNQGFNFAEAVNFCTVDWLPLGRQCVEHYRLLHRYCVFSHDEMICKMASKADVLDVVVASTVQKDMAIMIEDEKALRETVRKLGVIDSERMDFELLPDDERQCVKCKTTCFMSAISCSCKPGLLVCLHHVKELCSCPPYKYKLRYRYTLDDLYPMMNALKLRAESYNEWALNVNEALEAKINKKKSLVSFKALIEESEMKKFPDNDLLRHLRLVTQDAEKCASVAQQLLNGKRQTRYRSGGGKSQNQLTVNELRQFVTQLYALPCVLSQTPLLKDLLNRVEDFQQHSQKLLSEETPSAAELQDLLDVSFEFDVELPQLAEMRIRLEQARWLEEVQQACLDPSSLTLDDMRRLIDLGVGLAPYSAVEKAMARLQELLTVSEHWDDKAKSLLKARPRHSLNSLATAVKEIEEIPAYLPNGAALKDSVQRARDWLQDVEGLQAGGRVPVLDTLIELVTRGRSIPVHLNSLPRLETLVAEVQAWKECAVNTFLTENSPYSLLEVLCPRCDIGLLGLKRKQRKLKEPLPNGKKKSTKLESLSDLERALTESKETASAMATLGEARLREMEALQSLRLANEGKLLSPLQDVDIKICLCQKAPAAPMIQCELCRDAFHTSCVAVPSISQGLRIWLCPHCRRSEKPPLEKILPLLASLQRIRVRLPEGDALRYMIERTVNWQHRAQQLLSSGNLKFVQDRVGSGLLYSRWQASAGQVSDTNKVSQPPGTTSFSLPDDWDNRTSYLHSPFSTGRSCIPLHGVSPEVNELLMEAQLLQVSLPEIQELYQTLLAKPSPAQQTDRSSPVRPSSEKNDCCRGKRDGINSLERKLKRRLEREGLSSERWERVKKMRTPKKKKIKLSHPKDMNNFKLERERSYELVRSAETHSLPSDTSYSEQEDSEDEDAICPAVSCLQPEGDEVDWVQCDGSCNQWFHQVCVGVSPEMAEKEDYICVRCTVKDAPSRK
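Inhibition is measured as reduced NADH fluorescence generation from FDH coupling to formaldehyde release. Truncated KDM5BΔAP at 200 nM final acts on H3K4me3 peptide (12.5 µM in substrate mix) in pH 7.5 HEPES buffer with Tween-20, 30 min, room temperature.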
* hit, by the source's call. Potency means the concentration at half of the fitted maximal effect.

Cc1nc(-c2cccs2)cc([C@H]2CN3CC[C@H]2C[C@@H]3COC(=O)NC2CCCCC2)n1 was read as KDM5B inh inactive.
`FC(F)(F)CN1C2CCC1CN(c1cncc(Cl)c1)C2` gave KDM5B inh inactive.
Screening Cc1nc(-c2ccc(C(F)(F)F)cc2)cc([C@H]2CN3CC[C@H]2C[C@@H]3CNC(=O)c2ccccc2C(=O)O)n1 returned KDM5B inh inactive.
CCCS(=O)(=O)Nc1ccc(=O)n2c1[C@@H]1C[C@@H](CN(C(=O)c3ccc(OC)cc3)C1)C2 was read as KDM5B inh inactive.
`COc1ccc([C@@H]2CN(C(=O)c3sccc3C)[C@@H]3C4CCN(CC4)[C@@H]32)cc1` gave KDM5B inh inactive.
For C=CCNC(=O)C(C)OC(=O)c1cn(C)c2ccccc12 (stereo not drawn) the results were KDM5B inh inactive.
CS(=O)(=O)N1C[C@H]2CCN(Cc3ccc[nH]3)C[C@H]21 was read as KDM5B inh 14.1µM*.
Cc1ccccc1-c1ccc2n(c1=O)C[C@H]1C[C@@H]2CN(C(=O)NC(C)C)C1 was read as KDM5B inh 35.5µM*.
For Cc1ccccc1-c1ccc2n(c1=O)C[C@H]1C[C@@H]2CN(C(=O)Nc2ccc(Cl)cc2)C1 the results were KDM5B inh 31.6µM*.
Screening CC(=O)NC[C@H]1C[C@@H]2CCN1C[C@@H]2c1cc(-c2ccc(F)cc2)nc(C)n1 returned KDM5B inh inactive.
Screening O=C(C1CCCCC1)N1C[C@@H]2C[C@H](C1)c1c(-c3ccc(Cl)cc3)ccc(=O)n1C2 returned KDM5B inh inactive.
`CCC1CCCCN1C(=O)CCl` (stereo not drawn) gave KDM5B inh inactive.
Screening O=C1/C(=C\c2ccccc2F)N2CCC1CC2 returned KDM5B inh inactive.
For Cc1[nH]c2ccccc2c1/C=C/[N+](=O)[O-] the results were KDM5B inh inactive.
Screening COCc1nnc2n1CCC(NC(=O)c1nn(C)c3ccccc13)CC2 (stereo not drawn) returned KDM5B inh 28.2µM*.
Screening CC1=C(C(=O)OC(C)(C)C)C2(C(=O)Nc3ccccc32)C(C(=O)OC(C)C)=C(N)O1 (stereo not drawn) returned KDM5B inh inactive.
`O=C(Nc1ccc(=O)n2c1[C@@H]1C[C@@H](CN(C(=O)c3ccc(F)cc3)C1)C2)C1CCCCC1` gave KDM5B inh inactive.
`O=C(C1CCCCC1)N1C[C@@H]2C[C@H](C1)c1ccc(-c3cccc(C(F)(F)F)c3)c(=O)n1C2` gave KDM5B inh 31.6µM*.
Screening CC(C)N1CCC(NC(=O)c2cn(Cc3ccccc3)c3ccccc23)CC1 returned KDM5B inh inactive.
For COc1cc2c(cc1OCC1CC1)NC(=O)C21CCN(c2nccs2)CC1 the results were KDM5B inh inactive.
For COCC(=O)NC[C@H]1C[C@@H]2CCN1C[C@@H]2c1cc(-c2ccc(OC)cc2)nn1C the results were KDM5B inh inactive.
CCCC(=O)c1cn(Cc2ccc(C#N)cc2)c2ccccc12 was read as KDM5B inh inactive.
`CCCCN1CCC2(COC(=O)N2c2ccncc2)C1` (stereo not drawn) gave KDM5B inh inactive.
Screening O=C(C1CCCCC1)N1C[C@@H]2C[C@H](C1)c1c(-c3cccs3)ccc(=O)n1C2 returned KDM5B inh inactive.
`OCC1CN(c2ncccn2)CC12CCNCC2` (stereo not drawn) gave KDM5B inh 31.6µM*.
N#Cc1ccc(C(=O)N2C[C@@H]3C[C@H](C2)c2c(-c4cccs4)ccc(=O)n2C3)cc1 was read as KDM5B inh inactive.
For Cc1cccc(-n2nnnc2C2(NC(C)C)CCCCC2)c1 the results were KDM5B inh inactive.
Cc1nc(-c2ccccc2Br)cc([C@H]2CN3CC[C@H]2C[C@@H]3CNC(=O)c2ccc(N(C)C)cc2)n1 was read as KDM5B inh inactive.
COc1ccccc1CC(=O)N1CC2(CCN(C)CC2)c2cc(OC)c(OCc3ccccc3)cc21 was read as KDM5B inh inactive.
For O=C(Cc1cccc(F)c1)N1[C@H]2CC[C@@H]1c1cnc(-c3ccc(F)cc3)nc1C2 the results were KDM5B inh inactive.
CN1CCC(N2C[C@@H]3C[C@H](C2)c2c(NC(=O)c4ccccn4)ccc(=O)n2C3)CC1 was read as KDM5B inh inactive.
Cc1nc(-c2cccs2)cc([C@H]2CN3CC[C@H]2C[C@@H]3CNS(=O)(=O)c2ccccc2)n1 was read as KDM5B inh inactive.
For Cc1ccccc1-c1ccc2n(c1=O)C[C@H]1C[C@@H]2CN(C(=O)c2cnccn2)C1 the results were KDM5B inh inactive.
COc1ccc(-c2cc([C@H]3CN4CC[C@H]3C[C@@H]4CNC(=O)c3ccc4c(c3)OCO4)n(C)n2)cc1 was read as KDM5B inh inactive.
CC(=O)c1ccc(NC(=O)NC[C@H]2C[C@@H]3CCN2C[C@@H]3CN2CCSCC2)cc1 was read as KDM5B inh inactive.
Screening FC(F)(F)CN1C2CCC1CN(c1cnc3ccccc3c1)C2 returned KDM5B inh 100µM*.
Screening NC(=O)CN1C(=O)CO[C@H]2CN(Cc3ccccn3)C[C@H]21 returned KDM5B inh inactive.
Screening Cc1cnc(N2CC3CCC(C2)N3CC(F)(F)F)c([N+](=O)[O-])c1 returned KDM5B inh inactive.
Screening Cc1ccc(-n2nc(C)c3c2NC(=O)CSC3c2ccsc2)cc1 (stereo not drawn) returned KDM5B inh inactive.
O=c1ccc(-c2cccs2)c2n1C[C@H]1C[C@@H]2CN(S(=O)(=O)c2cccc(C(F)(F)F)c2)C1 was read as KDM5B inh inactive.
For NCCCN1CCN(Cc2ccccc2)CC1 the results were KDM5B inh inactive.
Screening O=C1Nc2ccccc2CC12CCCN2Cc1ccccn1 (stereo not drawn) returned KDM5B inh inactive.
`O=C(O)CCC(=O)N1C[C@@H]2C[C@H](C1)c1c(-c3cc4ccccc4s3)ccc(=O)n1C2` gave KDM5B inh inactive.
For NCC(c1ccc(Cl)cc1)N1CCCC1 (stereo not drawn) the results were KDM5B inh inactive.
For Clc1ccc(Cl)c(-c2ccc(CNC3CN4CCC3CC4)o2)c1 (stereo not drawn) the results were KDM5B inh inactive.
CCCn1c(C)c(C(=O)NCC2CC2)c2cc(OC)ccc21 was read as KDM5B inh inactive.
For COc1ccc(C(=O)N2C[C@@H]3C[C@H](C2)c2c(NC(=O)CSC)ccc(=O)n2C3)cc1 the results were KDM5B inh inactive.
Screening CCC(=O)N1[C@H]2CC[C@@H]1c1cnc(-c3ccccc3)nc1C2 returned KDM5B inh inactive.
O=C(NC1CCCCC1)[C@H]1CN2CCC1C[C@@H]2Cn1cc(COc2ccccc2)nn1 (stereo partly drawn) was read as KDM5B inh inactive.
Screening COc1cc2c(cc1OCc1ccccc1)NC(=O)C21CCN(c2cnccn2)CC1 returned KDM5B inh 31.6µM*.
`O=c1ccc(-c2cncnc2)c2n1C[C@H]1C[C@@H]2CN(S(=O)(=O)c2ccccc2)C1` gave KDM5B inh inactive.
`CCN1CCN(C(=O)COc2ccc3c(=O)c(-c4ccccc4)coc3c2)CC1` gave KDM5B inh inactive.
`COc1cc2c(cc1OCc1ccncc1)NC(=O)C21CCN(c2ccccn2)CC1` gave KDM5B inh 28.2µM*.
Screening O=C(CNC12CC3CC(CC(C3)C1)C2)c1ccc(Cl)cc1 returned KDM5B inh inactive.
Screening O=C(c1cccs1)N1[C@H]2CC[C@@H]1c1cnc(-c3ccc(F)cc3)nc1C2 returned KDM5B inh inactive.
CCCS(=O)(=O)Nc1ccc(=O)n2c1[C@@H]1C[C@@H](CN(C(=O)COc3ccccc3)C1)C2 was read as KDM5B inh 31.6µM*.
